How the values were obtained:
Settings in all cases: concentration: 1 μM, replicates: in singlicate; n = 1
[1] = system: AXL
[2] = system: T1, BIKE
T1 construct: gene BMP2K

[3] = system: BLK
[4] = system: BMPR1A
[5] = system: BMPR1B
[6] = system: BMPR2
[7] = system: BMX
[8] = system: BRAF
[9] = system: T2, BRK
T2 construct: gene PTK6

[10] = system: BRSK1
[11] = system: BRSK2
[12] = system: BTK
[13] = system: BUB1
[14] = system: CAMK1B
[15] = system: CAMK1D
[16] = system: CAMK1G
[17] = system: CAMK1
[18] = system: CAMK2A
[19] = system: CAMK2B
[20] = system: CAMK2D
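Note: KINOMEscan kinase panel screen.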

Row | SMILES | %Inh [1] [%] | %Inh [2] [%] | %Inh [3] [%] | %Inh [4] [%] | %Inh [5] [%] | %Inh [6] [%] | %Inh [7] [%] | %Inh [8] [%] | %Inh [9] [%] | %Inh [10] [%] | %Inh [11] [%] | %Inh [12] [%] | %Inh [13] [%] | %Inh [14] [%] | %Inh [15] [%] | %Inh [16] [%] | %Inh [17] [%] | %Inh [18] [%] | %Inh [19] [%] | %Inh [20] [%]
1 | COc1ccc(Nc2nccc(N3CCC(NS(=O)(=O)c4ccc(NC(C)=O)cc4)C3)n2)cc1 (centres unmarked) [GSK1379729] | 23 | 18 | 26 | 21 | 3 | 0 | 12 | 16 | 18 | 2 | 0 | 26 | 37 | 31 | 19 | 0 | 18 | 0 | 0 | 0
2 | Cl.c1ccc(Cn2cnc3cc(Nc4ncnc5ccccc45)ccc32)cc1 [GW272142] | 0 | 34 | 0 | 0 | 0 | 0 | 6 | 0 | 11 | 4 | 0 | 0 | 38 | 31 | 0 | 0 | 0 | 0 | 0 | 15
3 | COc1cccc(-n2cnc3c(N)ncnc32)c1 [SKF-97416] | 0 | 0 | 0 | 17 | 24 | 57 | 0 | 18 | 0 | 16 | 6 | 0 | 57 | 20 | 11 | 0 | 16 | 0 | 0 | 12
4 | COc1ccc(-c2cc3c(C)nc(N)nc3n([C@H]3CC[C@H](O)CC3)c2=O)cn1 | 0 | 0 | 0 | 40 | 0 | 0 | 0 | 0 | 0 | 0 | 0 | 0 | 0 | 0 | 0 | 0 | 0 | 0 | 0 | 0
5 | Nc1nc(N)c2nc(-c3ccccc3)[nH]c2n1 [SKF-12778] | 19 | 3 | 0 | 0 | 0 | 7 | 0 | 1 | 16 | 0 | 0 | 0 | 23 | 18 | 0 | 0 | 0 | 0 | 0 | 0
6 | COc1cc(Nc2nccc(N3CCC(NC(=O)C(C)c4ccc(Cl)cc4)C3)n2)cc(OC)c1OC (centres unmarked) [GSK1379757] | 13 | 40 | 28 | 0 | 0 | 4 | 1 | 0 | 11 | 0 | 0 | 0 | 48 | 0 | 9 | 0 | 22 | 0 | 0 | 0
7 | COC(=O)c1c(-c2ccccc2)c2cc(Br)ccc2c(=O)n1Cc1ccc(S(C)(=O)=O)cc1 | 7 | 0 | 9 | 0 | 19 | 3 | 17 | 57 | 0 | 29 | 0 | 47 | 15 | 0 | 26 | 21 | 42 | 21 | 6 | 18
8 | CCS(=O)(=O)c1ccc(OC)c(Nc2ncc(-c3ccc(F)cc3)o2)c1.Cl [GW591947] | 0 | 22 | 41 | 14 | 0 | 0 | 0 | 0 | 0 | 0 | 0 | 0 | 8 | 0 | 3 | 4 | 0 | 0 | 0 | 12
9 | Nc1n[nH]c2nnc(-c3ccccc3)c(-c3ccccc3)c12 [GW554060] | 0 | 22 | 35 | 0 | 41 | 0 | 22 | 2 | 8 | 10 | 0 | 2 | 60 | 5 | 0 | 4 | 3 | 0 | 0 | 0
10 | Cc1ccccc1COc1cc(-n2cnc3cc(Cl)ccc32)sc1C(N)=O [GW813349] | 2 | 20 | 18 | 0 | 12 | 26 | 1 | 6 | 0 | 0 | 2 | 18 | 0 | 0 | 5 | 0 | 0 | 0 | 0 | 0
11 | COc1cc2nccc(Nc3cccc(Oc4ccccc4)c3)c2cc1OC.Cl [GW284543] | 0 | 1 | 69 | 0 | 0 | 0 | 0 | 0 | 60 | 0 | 1 | 24 | 38 | 28 | 0 | 0 | 2 | 0 | 0 | 6
12 | CCC(=O)c1c(-c2ccccc2)c2cc(Cl)ccc2c(=O)n1Cc1cc(S(C)(=O)=O)n(CC(F)F)n1 | 0 | 0 | 0 | 0 | 6 | 1 | 0 | 13 | 0 | 0 | 0 | 0 | 4 | 0 | 0 | 1 | 0 | 2 | 0 | 0
13 | CCc1nc(-c2cccc(C)c2)c(-c2ccncc2)s1 | 0 | 3 | 0 | 0 | 0 | 0 | 0 | 50 | 7 | 0 | 0 | 0 | 35 | 9 | 23 | 0 | 8 | 0 | 0 | 0
14 | Nc1nccc2scc(-c3ccc4c(c3)CCN4C(=O)Cc3ccccc3)c12 [GSK2576924] | 36 | 8 | 1 | 0 | 0 | 2 | 19 | 0 | 43 | 0 | 0 | 0 | 0 | 33 | 10 | 0 | 9 | 10 | 2 | 4
15 | CCn1c(-c2ccoc2)nc2cnccc21 [SB-733887] | 5 | 6 | 0 | 0 | 10 | 20 | 0 | 1 | 0 | 0 | 0 | 0 | 59 | 0 | 8 | 0 | 2 | 0 | 0 | 0
16 | CCCC(=O)Nc1n[nH]c2ncc(-c3cccc4ccccc34)cc12 [SB-642057] | 18 | 28 | 0 | 12 | 5 | 0 | 0 | 0 | 0 | 0 | 0 | 0 | 35 | 7 | 14 | 11 | 0 | 0 | 0 | 14
17 | COc1ccc(-n2cnc3c(N)ncnc32)cc1 [SKF-97236] | 22 | 55 | 16 | 34 | 0 | 0 | 0 | 5 | 0 | 2 | 14 | 8 | 4 | 25 | 10 | 0 | 5 | 0 | 0 | 0
18 | CN1C(=O)C(Nc2cc(Cl)c(O)c(Cl)c2)=C(c2ccc(Cl)cc2)C1=O [SB-404321] | 27 | 0 | 0 | 0 | 0 | 1 | 13 | 0 | 0 | 0 | 0 | 0 | 12 | 25 | 0 | 0 | 0 | 0 | 0 | 0
19 | Cc1c(Cn2c(C)nn3c(=O)cc(N4CCO[C@H](C)C4)nc23)cccc1C(F)(F)F [GSK2373690] | 0 | 31 | 10 | 15 | 0 | 0 | 21 | 0 | 32 | 7 | 0 | 0 | 0 | 0 | 7 | 0 | 7 | 0 | 0 | 0

Row | SMILES | %Inh [1] [%] | %Inh [2] [%] | %Inh [3] [%] | %Inh [4] [%] | %Inh [5] [%] | %Inh [6] [%] | %Inh [7] [%] | %Inh [8] [%] | %Inh [9] [%] | %Inh [10] [%] | %Inh [11] [%] | %Inh [12] [%] | %Inh [13] [%] | %Inh [14] [%] | %Inh [15] [%] | %Inh [16] [%] | %Inh [17] [%] | %Inh [18] [%] | %Inh [19] [%] | %Inh [20] [%]
20 | COc1cc2ncn(-c3cc(OCc4ccc(S(C)(=O)=O)cc4)c(C(N)=O)s3)c2cc1OC [GW869979] | 31 | 0 | 46 | 11 | 30 | 8 | 6 | 6 | 0 | 4 | 0 | 0 | 28 | 0 | 0 | 0 | 0 | 3 | 6 | 0
21 | Nc1nc(-c2ccccc2F)c(-c2ccnc3ccccc23)s1 [GW560459] | 0 | 17 | 39 | 0 | 13 | 2 | 0 | 7 | 0 | 0 | 4 | 0 | 61 | 0 | 0 | 0 | 6 | 0 | 0 | 0
22 | COc1cccc(C2=C(Nc3cccc(C(=O)O)c3)C(=O)NC2=O)c1 [SB-390770] | 0 | 15 | 1 | 12 | 0 | 10 | 14 | 0 | 7 | 0 | 17 | 0 | 8 | 30 | 0 | 33 | 3 | 22 | 33 | 0
23 | CCC(=O)c1c(-c2ccccc2)c2cc(Cl)ccc2c(=O)n1Cc1ccc(C(=O)O)cc1 | 0 | 0 | 0 | 0 | 0 | 4 | 0 | 48 | 0 | 0 | 0 | 0 | 0 | 0 | 0 | 0 | 0 | 0 | 0 | 0
24 | O=C(NCc1cccs1)c1cc(C(=O)c2c(Cl)cccc2Cl)c[nH]1 [GW823670] | 0 | 19 | 28 | 7 | 0 | 15 | 0 | 0 | 0 | 0 | 0 | 0 | 0 | 0 | 0 | 0 | 0 | 0 | 0 | 0
25 | Nc1ncnc2c1ncn2-c1cccc(F)c1 [SKF-97560] | 13 | 0 | 0 | 0 | 29 | 26 | 24 | 24 | 0 | 0 | 5 | 22 | 39 | 0 | 0 | 0 | 0 | 0 | 3 | 0
26 | COC(=O)c1c(-c2ccccc2)c2cc(C)ccc2c(=O)n1Cc1ccccc1 | 0 | 0 | 0 | 0 | 0 | 0 | 19 | 79 | 0 | 0 | 0 | 0 | 0 | 0 | 19 | 12 | 21 | 0 | 0 | 0
27 | COc1ccc(-c2cc3c(C)nc(N)nc3n([C@H]3CC[C@H](OCCO)CC3)c2=O)cn1 | 0 | 22 | 2 | 5 | 1 | 0 | 0 | 0 | 0 | 28 | 0 | 0 | 0 | 7 | 0 | 0 | 0 | 0 | 0 | 0
28 | COc1cc2ncn(-c3cc(OCc4ccncc4)c(C(N)=O)s3)c2cc1OC [GSK336313] | 0 | 14 | 0 | 0 | 0 | 0 | 2 | 0 | 0 | 0 | 0 | 0 | 4 | 24 | 25 | 47 | 24 | 0 | 0 | 37
29 | CCC(=O)c1c(-c2ccccc2)c2cc(Cl)ccc2c(=O)n1Cc1cc(C(=O)NC2CC2)n(C)n1 | 0 | 0 | 0 | 0 | 0 | 9 | 4 | 62 | 0 | 0 | 0 | 15 | 6 | 0 | 12 | 0 | 20 | 0 | 0 | 0
30 | CCCNC(=O)Nc1ccc(Oc2ncnc3ccn(C)c23)cc1 | 0 | 0 | 14 | 10 | 0 | 16 | 0 | 0 | 0 | 0 | 8 | 0 | 0 | 0 | 0 | 19 | 13 | 0 | 1 | 11
31 | CCn1c(-c2nonc2N)nc2ccccc21 [SB-693162/GW549034] | 25 | 6 | 21 | 0 | 34 | 40 | 0 | 15 | 0 | 46 | 4 | 29 | 0 | 8 | 20 | 0 | 17 | 5 | 0 | 0
32 | COc1cccc(C2=C(N(C)c3ccccc3)C(=O)NC2=O)c1 [SB-334865] | 0 | 0 | 0 | 0 | 0 | 0 | 0 | 0 | 15 | 0 | 0 | 0 | 53 | 8 | 12 | 0 | 4 | 0 | 0 | 17
33 | Cc1nnc(-c2ccc3ncn(-c4ccc(S(C)=O)cc4)c3c2)o1 (centres unmarked) | 4 | 0 | 0 | 19 | 0 | 0 | 12 | 0 | 19 | 0 | 0 | 0 | 0 | 13 | 0 | 2 | 11 | 0 | 0 | 4
34 | Nc1ncnc2c1ncn2-c1ccc(Cl)cc1 [AH2635] | 0 | 28 | 24 | 0 | 0 | 2 | 20 | 0 | 0 | 0 | 9 | 0 | 25 | 3 | 4 | 0 | 5 | 0 | 0 | 0
35 | COc1cc2nccc(Nc3ccc(OCc4ccc(NC(C)=O)cc4)cc3)c2cc1OC.Cl [GW440135] | 13 | 0 | 26 | 24 | 0 | 8 | 26 | 6 | 36 | 0 | 0 | 0 | 46 | 31 | 8 | 0 | 5 | 0 | 0 | 4
36 | OCCCNc1nccc(-c2c(-c3cccc(C(F)(F)F)c3)nn3cc(C(F)(F)F)ccc23)n1 [GW630813] | 0 | 0 | 33 | 0 | 0 | 0 | 13 | 0 | 0 | 0 | 0 | 0 | 42 | 0 | 14 | 1 | 11 | 0 | 0 | 22
37 | CCC(=O)c1c(-c2ccccc2)c2cc(Cl)ccc2c(=O)n1Cc1cc(S(C)(=O)=O)n(CC(N)=O)n1 | 2 | 0 | 5 | 0 | 0 | 0 | 16 | 0 | 0 | 0 | 0 | 0 | 0 | 0 | 21 | 0 | 3 | 0 | 0 | 0
